Experimental findings from PubChem BioAssay (NCI) are described below.

A short description of experiment [1]: NCI Yeast Anticancer Drug Screen. Data for the rad50 strain (AID 155).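 Further: 0% = growth of vehicle-only cultures of the same strain.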 The note with it: S. cerevisiae rad50 strain growth inhibition; at 50.0 µM; hits give high values. Put shortly: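 Cells are treated with compound, grown, and their growth is then scored against vehicle-only cultures of the same repair-deficient yeast strain.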
A short description of experiment [2]: NCI Yeast Anticancer Drug Screen. Data for the mec2-1 strain (AID 157). Particulars: S. cerevisiae mec2-1 strain, at 50.0 µM, hits give high values. Put shortly: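 Yeast mec2-1 mutant treated with compound. Readout: growth inhibition vs vehicle controls.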
A short description of experiment [3]: NCI Yeast Anticancer Drug Screen. Data for the cln2 rad14 strain (AID 165).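 Further: 0% = growth equal to vehicle treated cultures.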 Particulars: S. cerevisiae cln2 rad14 strain, at 50.0 µM, hits give high values. Put shortly:
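cln2 rad14 yeast strain; compound exposure; growth inhibition read vs vehicle controls.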

The nature of experiment [4]: NCI Yeast Anticancer Drug Screen. Data for the bub3 strain (AID 167). Particulars: S. cerevisiae bub3 mutant strain, at 50.0 µM, hits give high values. Summed up: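 Part of a panel of yeast mutants defective in DNA damage repair or cell cycle regulation. Each strain is grown with compound, and inhibition is calculated relative to solvent-treated cultures.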
Experiment [5] is described as follows: NCI Yeast Anticancer Drug Screen. Data for the mlh1 rad18 strain (AID 175). The note with it: S. cerevisiae mlh1 rad18 strain growth inhibition; at 50.0 µM; hits give high values. Summed up: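 Yeast w/ defined DNA-repair lesions; compound exposure; growth vs vehicle controls → % inhibition.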
Experiment [6] is described as follows: NCI Yeast Anticancer Drug Screen. Data for the sgs1 mgt1 strain (AID 161).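 Further: 0% = growth of cultures given vehicle only.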 Particulars: S. cerevisiae sgs1 mgt1 strain, at 50.0 µM, hits give high values. Put shortly:
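Mutant yeast exposed to compound; growth scored against vehicle-only wells.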

SMILES strings stand for the structures. The panel holds about 79,000 compounds, 15% with a hit somewhere; the sample as a whole holds those more often. Unmarked numbers belong to inactive results. The source made the active and inactive calls. No stated cut-off is given here; in the data, active means growth inhibition above about 70%; inactive means the rest.

On to `CC(C)CCC1C(=O)N(C)C(=O)N(C)C1=O`, for which the growth inhibition in experiment [1] was -9%; in experiment [2] it was -6.55%; in experiment [3], -0.5%; in experiment [4] it was 0.55%; in experiment [5], 2.05%.
On the same counts, the results for `CN(C)c1ccc(NP(=O)(Nc2ccc(N(C)C)cc2)N(CCCl)CCCl)cc1` are 24.2%, 2.1%, 5.8%, 12.2% and 7.6%.
As to `C[N+]1([O-])C2CCC1CC(O)C2` (configuration not stated), the growth inhibition in experiment [1] is 4.1%; in experiment [2] it was 7.55%; in experiment [3], 16.2%; in experiment [4], -2.5%; in experiment [5], 17.4%.
The like results for `CN1CCCC1c1ccc[n+](C)c1` (configuration not stated) were, in that order, -2.95%, 1.85%, -8.65%, 2.1% and 3.35%.
Consider `CNC(=O)O/N=C(\CN=[N+]=[N-])C(C)(C)C`, for which the growth inhibition is 4.6% in experiment [1]; 3.55% in experiment [2]; 0% in experiment [3]; -19.6% in experiment [4]; -20.5% in experiment [5].
`CC1(C)N=C(N)N=C(N)N1c1ccc(CCc2ccc(S(=O)(=O)F)cc2Cl)c(Cl)c1`: the growth inhibition in experiment [1] was 99.4% (active); in experiment [2] it was 99.7% (active); in experiment [3], 81.5% (active); in experiment [4], 99.2% (active); in experiment [5], 99.5% (active).
With `O=C(COc1ccc(Cl)cc1)Nc1ccc(Cl)cc1C(=O)c1ccccc1`, the growth inhibition is -15.8% in experiment [1]; -8.9% in experiment [2]; 18.8% in experiment [3]; 1.1% in experiment [4]; -18.4% in experiment [5].
Regarding `CCC(CC)C(=O)Cl`, the growth inhibition in experiment [1] was -3.8%; in experiment [2], -4.6%; in experiment [6], -33.2%; in experiment [4], -1.35%; in experiment [5] it was -22.9%.
With `O=C1OCC2(CO)SC(c3ccccc3)NC12` (configuration not stated), the growth inhibition was -11.1% in experiment [1]; -0.3% in experiment [2]; -20.6% in experiment [3]; -4.6% in experiment [4]; -7.45% in experiment [5].
In the case of `Cc1cc[n+](CCc2ccccc2)cc1`, the growth inhibition was 7.95% in experiment [1]; 15.1% in experiment [2]; 15.2% in experiment [6]; 8.75% in experiment [4]; 9.6% in experiment [5].
`CCOP(=O)(OCC)C(=O)N(CC)CC`: the growth inhibition in experiment [1] is 12.2%; in experiment [2], 21.9%; in experiment [3] it was 7.15%; in experiment [4], 20.8%; in experiment [5] it was 1.45%.
Regarding `O=C1NC(=O)C(=C/C=C/c2ccccc2)C(=O)N1`, the growth inhibition in experiment [1] is 34.2%; in experiment [2], -3.5%; in experiment [3], 16.4%; in experiment [4], 10.5%; in experiment [5], -2.25%.
On the same counts, the results for `CC(C)(C(=O)c1ccccc1)N1CC1` are -0.65%, 2.8%, -10.6%, -23.6% and -8.25%.
The like results for `CC1N2C3(c4ccccc4)OC(c4ccccc4)(c4ccccc43)C12c1ccccc1` (configuration not stated) were, in that order, 9.8%, 13.2%, 31.9%, 0.8% and 4.05%.
With `CC(C)(C)P(O)(=S)c1ccccc1` (configuration not stated) (tested in a mixture with another compound), the growth inhibition is 2.65% in experiment [1]; 2.1% in experiment [2]; -34.2% in experiment [3]; -24.6% in experiment [4]; 5.35% in experiment [5].
For `CCOC(=S)S.[Pb]`, the growth inhibition is 18.9% in experiment [1], 21.8% in experiment [2], 27.2% in experiment [6] and 9.7% in experiment [5].
With `CC1(C)N=C(N)N=C(N)N1c1ccc(CCC(=O)Nc2cccc(S(=O)(=O)F)c2)c(Cl)c1`, the growth inhibition is 57.7% in experiment [1]; 82.4% (active) in experiment [2]; -3.05% in experiment [3]; -31.9% in experiment [4]; 8.05% in experiment [5].
For `O=C(O)C(Cc1cnc[nH]1)N1C(=O)c2ccccc2C1=O` (configuration not stated), the growth inhibition in experiment [1] is -16.6%; in experiment [2], -12.9%; in experiment [3], -24.9%; in experiment [4] it was -10%; in experiment [5], -8.85%.
`NC(N)=N/N=C/c1ccc(Cl)c(Cl)c1`: the growth inhibition in experiment [1] is 8.45%; in experiment [2], -3.15%; in experiment [6] it was -8.2%; in experiment [4], -3.6%; in experiment [5] it was 21.4%.
As for `CCOP(=O)(OCC)C(C#N)Cc1ccccc1OC` (configuration not stated), the growth inhibition was 20.6% in experiment [1]; 4.15% in experiment [2]; -18.1% in experiment [3]; 3.3% in experiment [4]; 12.7% in experiment [5].
On to `FC(F)(F)c1ccc2c(c1)N(CCCl)c1ccccc1S2`, for which the growth inhibition in experiment [1] is 4.3%; in experiment [2] it was -8.05%; in experiment [6], -2.4%; in experiment [4], 1.5%; in experiment [5], -4.6%.
As to `Cc1ccc(S(=O)(=O)OC2CC3c4ccccc4C2c2cccc[n+]23)cc1` (configuration not stated), the growth inhibition in experiment [1] was 68%; in experiment [2], 7.5%; in experiment [3] it was -18.4%; in experiment [4] it was 8.8%; in experiment [5], 12.1%.
`CN(C)C(=O)Oc1ccc([N+](=O)[O-])cc1OC(=O)N(C)C`: the growth inhibition in experiment [1] is 2.4%; in experiment [2], -5.25%; in experiment [3], -8.65%; in experiment [4] it was 9.95%; in experiment [5], -4.05%.
Take `O=C(CBr)OCS(=O)(=O)O`: the growth inhibition was -15.2% in experiment [1], -31.6% in experiment [2] and -6.2% in experiment [5].
